Bioassay records: PubChem, National Center for Advancing Translational Sciences (NCATS)
HT1080-NT tox: kills 2HG-producing HT-1080-NT fibrosarcoma cells; AID 686970; 1.6% of 360,000 active; HT-1080-NT fibrosarcoma viability, CellTiter-Glo ATP luminescence, 48 h; Potency, µM (doses to about 46.1 µM), for inactives: at the top dose activity, negative = less viability, hits mostly cytotoxic;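 further: NT is the 2HG producing partner of a matched IDH1 knockdown line; potency means the concentration at half of the fitted maximal effect; 0% = DMSO-treated cells and -100% = media-only wells without cells; nearly all actives have a fitted effect of over 55% in size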
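750 cells/well, RPMI + 5% FBS; 2 h settle, compound pin-transfer, 48 h at 37 degrees C. CellTiter-Glo 10 min RT, luminescence. Normalized to DMSO and media-only wells.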
DT40 TDP1 CPT: DT40-hTDP1 cell growth loss with CPT; AID 686979; Potency, µM (top dose mostly 46.2 µM), for the others: at the top dose activity change, negative = growth inhibition, most hits filed as inhibitors; chicken DT40 Tdp1-/-;hTDP1 cells + 20 nM CPT, ATP luminescence, 48 h; 12% of 420,000 active; further: potency means the concentration at half of the fitted maximal effect; nearly all actives have a fitted effect of over 55% in size
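Chicken DT40 Tdp1-/- cells stably complemented with human TDP1 were seeded at 400 cells/well in medium containing 20 nM camptothecin, exposed to pin-transferred compounds, and grown at 37 °C for at least 48 hr. Viability was read as ATP luminescence.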
HT1080 IDH1KD tx: toxicity to HT-1080 IDH1 knockdown cells (counter line). HT-1080 IDH1 knockdown viability, ATP luminescence, 48 h. Potency, µM (titrated, usually from 46.1 µM), for the others: at the top dose activity, negative = toxicity, actives largely listed as cytotoxic. 2% of 360,000 active;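 further: potency means the concentration at half of the fitted maximal effect; 0% = DMSO wells and -100% = cell-free medium wells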
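HT-1080-IDH1KD cells (IDH1 knocked down), 750/well in RPMI with 5% FBS, treated with compound 48 h at 37 degrees C. Viability by CellTiter-Glo luminescence, normalised to DMSO and no-cell wells; concentration-response curves classed.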
TDP1 cell noCPT: qHTS for Inhibitors of human tyrosyl-DNA phosphodiesterase 1 (TDP1): qHTS in cells in absence of CPT; DT40 Tdp1-/- hTDP1 cells, no CPT, ATP luminescence, 48 h; Potency, µM (highest dose often 46.2 µM), without a hit: at the top dose activity change, negative = growth inhibition, most hits filed as inhibitors; 15% of 420,000 active; AID 686978, 2013; further: potency means the concentration at half of the fitted maximal effect; nearly all actives have a fitted effect of over 55% in size
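Cells were dispensed at 400 per well, compounds added by pin tool, plates incubated ≥48 hr at 37 °C, then CellTiter-Glo added for 30 min at room temperature before luminescence reading. Line: DT40 Tdp1-/- complemented with hTDP1; camptothecin omitted.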
IL-1B inflam inh: inhibitors of inflammasome signaling (IL-1 beta secretion); activity change, % at 57.5 µM; THP-1 LPS/ATP IL-1B secretion, AlphaLISA, 16 h; active compounds read low; 4.7% of 360,000 active; AID 743279; in the data active means activity change below about -50%; inconclusive means mostly about -30% to -49%
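Secreted IL-1B measured by AlphaLISA bead assay after 16 h compound exposure of THP-1 cells; compounds (final up to 57.5 uM) added 1 h before LPS (250 ng/mL) and ATP (1.25 mM) stimulation; lower signal means less secretion.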
Starred values were filed as active, the others as inactive; u = inconclusive; x = no result shown; [ ] = another dose, or the depositor's remark. Sampled rows, rich in hits. Any-hit rate of the full collection: about 19%. Unless noted, the call rests on the fitted dose curve; in most records, active means well fitted curve in the direction sought with a large enough effect; inconclusive means small, poorly fitted or top-dose-only effect, or another doubt; inactive means no such curve, though single readings can be large; an effect the other way counts as inactive or inconclusive. Unless noted, on the % scale 0 is the no-effect control and ±100 the full control effect.

SMILES | HT1080-NT tox | DT40 TDP1 CPT | HT1080 IDH1KD tx | TDP1 cell noCPT | IL-1B inflam inh
O=C(Cc1ccc(S(=O)(=O)N2CCOCC2)s1)Nc1cc(Cl)ccc1Cl | -7% | 4% | -13% | -15% | -57*
C[C@H](NC(=O)c1nc[nH]c1C(=O)NC(c1ccccc1)c1ccccc1)C(=O)OC(C)(C)C | u | -96% | u | u | u
CCCCCOc1c(Cl)cc(C(=O)N(Cc2ccc(C)o2)C2CCS(=O)(=O)C2)cc1Cl (stereo unspecified) | x | 18µM* | x | 16µM* | x
CCC(CO)[n+]1c(C)cc(/C=C2\Sc3ccccc3N2Cc2ccccc2)cc1C (stereo unspecified) | 3.3µM* | 2.3µM* | 3.3µM* | 2.3µM* | -104*
O=C1COc2ccc(C(=O)COC(=O)c3c(F)cccc3Cl)cc2N1 | 6%[9.24 µM] | -19% | 9% | -4% | -24
Cc1ccc(C)c(OCCCN2CCNCC2)c1 | 2% | -8% | 2% | 1% | -7
Cc1cc(C)n2nc(SCC(=O)c3cc(C)n(-c4cc(C)on4)c3C)nc2n1 | u | 10µM* | -6% | 10µM* | -5
COC(=O)c1[nH]c2c(c1C)C(=O)CC(c1cc(OC)c(OC)c(OC)c1)C2 (stereo unspecified) | 3% | 23µM* | 0% | 12µM* | 33
CCOc1ccc(-n2c(SCC(=O)Nc3ccc4c(c3)OCCO4)nc3c([nH]c4ccccc43)c2=O)cc1 | x | u | x | -27% | x
Cn1nc(C(=O)Nc2ccc(S(=O)(=O)N3CCCCC3)cc2)ccc1=O | -17% | u | -10% | 21µM* | 12
CCC1(c2ccccc2)NC(=O)N(Cc2cccc([N+](=O)[O-])c2)C1=O (stereo unspecified) | -6% | u | -4% | -12% | 13
CCN(Cc1ccncc1)C(=O)c1cccc(S(=O)(=O)N2CCCCC2)c1 | 5% | -8% | 1% | -15% | 6
COc1ccc(CN(C)C(=O)Cc2ccc(S(=O)(=O)N3CCOCC3)s2)cc1OC | -9% | -3% | -5% | u | -16
CCN(CC(=O)Nc1ccccc1C(F)(F)F)C(=O)CN1C(=O)NC(C)(c2ccccc2)C1=O (stereo unspecified) | -7% | -4% | -4% | -6% | 5
CC(=O)Cn1ncc(N2CCCCC2)c(Cl)c1=O | 0% | -9% | -3% | -9% | -2
COc1ccc(-c2noc(N3CCCC(C(=O)Nc4cc(F)ccc4F)C3)n2)cc1 (stereo unspecified) | -1% | u | 1% | 18µM* | 0
O=C(CCCc1cccs1)Nc1nc(-c2ccc(F)cc2)cs1 | -19% | u | -22% | 8.2µM* | -18
COCCN(Cc1cccs1)S(=O)(=O)c1cc(-c2cc(C)no2)ccc1C | x | u | x | 21µM* | x
CC(C(=O)NCc1ccccc1Cl)n1ccc2cc(S(=O)(=O)N3CCCCC3)ccc21 (stereo unspecified) | x | 16µM* | x | 16µM* | x
CCc1ccc(NC(=O)[C@H](C)NC(=O)C2CCN(C(=O)[C@@H](N)C(C)C)CC2)cc1 | 1% | -1% | 3% | -2% | 0
O=C(Nc1ccc(F)cc1)C(c1ccncc1)N1CCN(c2cccc(C(F)(F)F)n2)CC1 (stereo unspecified) | u | u | u | 21µM* | -11
Cc1ccc(CNC(=O)CSc2nc(N3CCCCC3)nc(N3CCCCC3)n2)cc1 | u | 21µM* | u | 23µM* | 0
CCCCn1c(NC(=O)c2ccccc2)nc2ccccc21 | u | u | 0% | u | 49
CC(C)(C)n1nnnc1C(c1cccnc1)N(Cc1ccccc1)Cc1cccs1 (stereo unspecified) | u | u | u | u | -29
Cc1ccc(-c2cc(NC(=O)c3cccc(C)c3)on2)cc1 | x | -21% | x | -26% | x
CCSc1nc(C2CC2)cc(-c2cccs2)c1C#N | 5% | -27% | 3% | u | 14
